Among all 39,000 compounds or so, about 1,500 (3.8%) were called active. For the sample, actives were picked, then their nearest neighbours and some compounds at random.

This assay deals with HSkMC (human skeletal muscle cells). Briefly: cytotoxicity call (relative viability < 0.9). Conditions: 10 µM.
On to `C[C@@H]1CN([C@H](C)CO)C(=O)c2cccc(NC(=O)Nc3ccc(C(F)(F)F)cc3)c2O[C@H]1CN(C)Cc1ccc(-c2ccccc2)cc1`, for which the cytotoxicity call is “inactive”.

In the case of `C[C@@H]1CN([C@H](C)CO)C(=O)c2cc(NC(=O)c3ccncc3)ccc2O[C@@H]1CN(C)S(=O)(=O)c1cn(C)cn1`, the cytotoxicity call is “inactive”.

For the compound `Cc1noc(C)c1S(=O)(=O)Nc1ccc2c(c1)CC(=O)N([C@H](C)CO)C[C@H](C)[C@@H](CN(C)Cc1ccc(-c3ccccc3)cc1)O2`, the cytotoxicity call was “active”.

With `C[C@@H]1CN([C@H](C)CO)C(=O)c2cc(NC(=O)Nc3ccc(C(F)(F)F)cc3)ccc2O[C@@H](C)CCCCO[C@H]1CN(C)C(=O)Nc1ccc(F)cc1`, the cytotoxicity call was “inactive”.

For `CCO[C@H]1OC(C(=O)N2CCN(C)CC2)=C[C@@H](c2coc3ccccc3c2=O)[C@@H]1CCCOC(=O)NCCCCCC(=O)NO`, the cytotoxicity call was “inactive”.

Turning to `COc1cccc(S(=O)(=O)N[C@H]2CC[C@@H](CCn3cc(-c4ccccc4OC)nn3)O[C@@H]2CO)c1`, the cytotoxicity call was “inactive”.

For `Cc1noc(C)c1S(=O)(=O)Nc1ccc2c(c1)C(=O)N([C@@H](C)CO)C[C@@H](C)[C@@H](CN(C)CC1CCCCC1)OCCCC[C@H](C)O2`, the cytotoxicity call was “inactive”.

For `COc1ccc(S(=O)(=O)Nc2ccc3c(c2)CC(=O)N([C@H](C)CO)C[C@@H](C)[C@@H](CN(C)S(=O)(=O)c2ccc(OC)cc2)O3)cc1`, the cytotoxicity call was “inactive”.

Regarding `COc1c(OCCCN2CCOCC2)ccc2c1N=C(NC(=O)c1cnc(N)nc1)N1CCN=C21`, the cytotoxicity call was “inactive”.

With `CC(=O)N(C)C[C@@H]1Oc2ncc(C#C[C@@H](C)O)cc2C(=O)N([C@H](C)CO)C[C@@H]1C`, the cytotoxicity call is “inactive”.

In the case of `C[C@@H]1CN([C@@H](C)CO)S(=O)(=O)c2ccc(C#CCN(C)C)cc2O[C@@H]1CN(C)C(=O)CN(C)C`, the cytotoxicity call was “inactive”.

For `C[C@H](CO)N1C[C@H](C)[C@@H](CN(C)Cc2ccc(F)cc2)Oc2cc(C#CC3CC3)ccc2S1(=O)=O`, the cytotoxicity call is “inactive”.

Take `C[C@@H]1CN([C@H](C)CO)C(=O)c2cc(NC(=O)Nc3ccc(F)cc3)ccc2O[C@@H](C)CCCCO[C@H]1CN(C)Cc1ccc(C(F)(F)F)cc1`: the cytotoxicity call was “active”.

In the case of `C[C@H]1CN([C@@H](C)CO)C(=O)Cc2cc(NC(=O)Cc3ccccc3)ccc2O[C@H]1CN(C)Cc1ccc(C(F)(F)F)cc1`, the cytotoxicity call was “inactive”.

For `COc1ccc(NC(=O)Nc2ccc3c(c2)[C@H]2C[C@H](CC(=O)N4CCN(C)CC4)O[C@@H](CO)[C@H]2O3)cc1`, the cytotoxicity call was “inactive”.

For `C=CCN1C(=O)[C@]2(O[C@H](CCn3cc([C@H](O)c4ccccc4)nn3)[C@@H]([Si](C)(C)c3ccc(OC)cc3)[C@@H]2C)c2cc(N3C(=O)c4cccc5cccc3c45)ccc21`, the cytotoxicity call is “inactive”.

With `NC(=O)NCC#Cc1ccc2c(c1)[C@]1(C(=O)N2)[C@H](c2ccc(OCCO)cc2)N2[C@H](c3ccccc3)[C@H](c3ccccc3)OC(=O)[C@H]2[C@@H]1C(N)=O`, the cytotoxicity call was “inactive”.

On to `COc1ccc(C#Cc2ccc([C@H]3[C@H](CO)N4CCCCN(S(=O)(=O)c5cn(C)cn5)C[C@@H]34)cc2)cc1`, for which the cytotoxicity call is “inactive”.

Take `C[C@@H]1CCCCO[C@@H](CN(C)Cc2ccc(C(=O)O)cc2)[C@H](C)CN([C@H](C)CO)C(=O)c2cc(NC(=O)NC3CCCCC3)ccc2O1`: the cytotoxicity call was “inactive”.

Turning to `C[C@H]1CN([C@@H](C)CO)C(=O)c2cccc(NC(=O)Nc3ccc4c(c3)OCO4)c2O[C@H]1CN(C)S(C)(=O)=O`, the cytotoxicity call is “inactive”.

As for `COC(=O)[C@@]12CC[C@@H](C)[C@@H](C)[C@@H]1C1=CC[C@H]3[C@@]4(C)CC[C@@H](OC(C)=O)C(C)(C)[C@@H]4CC[C@@]3(C)[C@@]1(C)CC2`, the cytotoxicity call is “inactive”.

Consider `C[C@@H]1CN([C@@H](C)CO)C(=O)c2cc(NC(=O)Nc3ccc(C(F)(F)F)cc3)ccc2O[C@@H]1CN(C)C(=O)Nc1ccc(F)cc1`, for which the cytotoxicity call is “active”.

With `C[C@@H]1CCCCO[C@@H](CN(C)CC2CCCCC2)[C@@H](C)CN([C@H](C)CO)C(=O)c2cc(NC(=O)NC3CCCCC3)ccc2O1`, the cytotoxicity call is “inactive”.

Consider `Cc1n[nH]c(N/N=C/c2ccccn2)nc1=O`, for which the cytotoxicity call was “active”.

For the compound `CCCCOCCOc1ccc(-c2ccc3c(c2)/C=C(/C(=O)Nc2ccc([S@@](=O)Cc4cncn4CCC)cc2)CCCN3CC(C)C)cc1`, the cytotoxicity call is “active”.

On to `C[C@@H]1CN([C@@H](C)CO)C(=O)c2cc(C#Cc3ccccc3F)cnc2O[C@H]1CN(C)C(=O)C1CCOCC1`, for which the cytotoxicity call was “inactive”.

For `Cc1ccc(S(=O)(=O)Nc2ccc3c(c2)C(=O)N([C@@H](C)CO)C[C@@H](C)[C@H](CN(C)Cc2ccc(Cl)c(Cl)c2)O3)cc1`, the cytotoxicity call was “inactive”.

For `Cc1noc(C)c1NC(=O)N(C)C[C@H]1Oc2ccc(NC(=O)CCN3CCOCC3)cc2CC(=O)N([C@H](C)CO)C[C@@H]1C`, the cytotoxicity call was “inactive”.

For `COC(=O)C=Cc1cc(OC)c(OC)c(OC)c1`, the cytotoxicity call was “inactive”.

For `C[C@@H]1CN([C@H](C)CO)C(=O)c2c(c3ccccc3n2C)-c2ccccc2CO[C@H]1CN(C)Cc1ccccc1`, the cytotoxicity call is “active”.

In the case of `C[C@@H]1CN([C@H](C)CO)C(=O)c2cccc(NC(=O)Nc3ccc(C(F)(F)F)cc3)c2O[C@H]1CN(C)Cc1ccc(C(F)(F)F)cc1`, the cytotoxicity call is “inactive”.

As for `COc1ccc(cc1)CN1C[C@]2(CCN(CC2)Cc2ccccc2OC)c2c([nH]c3cc(ccc23)OC)[C@@H]1CO`, the cytotoxicity call was “inactive”.

As to `O=C(Oc1cccc2cccnc12)c1ccccc1`, the cytotoxicity call was “inactive”.

As to `C[C@@H]1CCCCO[C@H](CN(C)Cc2ccc(Cl)c(Cl)c2)[C@H](C)CN([C@@H](C)CO)C(=O)c2cc(NC(=O)Nc3ccc4c(c3)OCO4)ccc2O1`, the cytotoxicity call was “active”.

For `COc1ccc(NC(=O)Nc2ccc3c(c2)C(=O)N([C@@H](C)CO)C[C@H](C)[C@@H](CN(C)C(=O)c2ccccc2)OCCCC[C@H](C)O3)cc1`, the cytotoxicity call is “inactive”.

`Cc1ccccc1S(=O)(=O)N(C)C[C@@H]1Oc2ccc(NC(=O)Nc3cc(Cl)cc(Cl)c3)cc2CC(=O)N([C@@H](C)CO)C[C@@H]1C`: the cytotoxicity call was “active”.

With `COc1ccc(NC(=O)Nc2cccc3c2O[C@H](CN(C)Cc2ccc(Cl)c(Cl)c2)[C@@H](C)CN([C@@H](C)CO)C3=O)cc1`, the cytotoxicity call was “active”.

As to `C[C@H]1CN([C@@H](C)CO)C(=O)c2cccc(NC(=O)Nc3ccc4c(c3)OCO4)c2O[C@@H]1CN(C)Cc1ccc(C(F)(F)F)cc1`, the cytotoxicity call is “inactive”.

As to `Cc1noc(C)c1S(=O)(=O)Nc1ccc2c(c1)C(=O)N([C@@H](C)CO)C[C@@H](C)[C@@H](CN(C)C(=O)Nc1ccc(C(F)(F)F)cc1)OCCCC[C@@H](C)O2`, the cytotoxicity call is “inactive”.

Consider `Cc1ccc(S(=O)(=O)Nc2ccc3c(c2)CC(=O)N([C@H](C)CO)C[C@H](C)[C@H](CN(C)CC2CC2)O3)cc1`, for which the cytotoxicity call was “inactive”.

As to `C[C@H](CO)N1C[C@H](C)[C@H](CN(C)CC2CC2)OCCCC[C@H](C)Oc2ccc(NS(=O)(=O)c3ccc(Cl)cc3)cc2C1=O`, the cytotoxicity call is “inactive”.
